In PubChem BioAssay (Tox21):
Inconclusive results are not listed. Where a call stands in place of a potency, no number is given. Calls of active or inactive are those of the source. Unless noted, calls come from the whole dose curve; as a rule, active = well fitted curve in the direction sought with a large enough effect in the repeat runs; inconclusive = weak or mixed curves; inactive = flat fitted curve, though single readings scatter.

Columns and labels:
[1] = qHTS assay to test for compound auto fluorescence at 535 nm (green) in HEK293 cells (AID 720680); settings: green autofluorescence 485/535 nm; series mostly up to 91.3 µM
[2] = qHTS assay to test for compound auto fluorescence at 460 nm (blue) in HEK293 cell free culture (AID 720681); settings: cell-free medium, autofluorescence 405/460 nm (blue); series mostly up to 91.3 µM
Method in brief: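 Blue fluorescence (Ex 405/Em 460 nm, triamterene-equivalent) was read immediately after pin transfer of compound or DMSO into medium (DMEM, 10% FBS) without cells.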

[3] = qHTS assay to test for compound auto fluorescence at 535 nm (green) in HEK293 cell free culture (AID 720682); settings: cell-free medium, green autofluorescence 485/535 nm, stronger effect = higher value; series mostly up to 91.3 µM
Method in brief: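 Read-out: 485/535 nm fluorescence intensity, calibrated against fluorescein. Medium only (DMEM + 10% FBS, no cells); test compound or DMSO vehicle added by pintool before plate reading.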

[4] = qHTS assay to test for compound auto fluorescence at 590 nm (red) in HEK293 cell free culture (AID 720683); settings: cell-free medium autofluorescence, Ex540/Em590 red; series mostly up to 91.3 µM
Method in brief: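 Red-channel autofluorescence of compounds in culture medium (DMEM, 10% FBS), no cells, measured at 540/590 nm. Rose Bengal sodium is the reference fluorophore for equivalence.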

[5] = qHTS assay to test for compound auto fluorescence at 590 nm (red) in HepG2 cell free culture (AID 720684); settings: cell-free medium autofluorescence, red 540/590 nm; series mostly up to 91.3 µM
Method in brief: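 Plate contents were MEM with 10% FBS plus test compound or DMSO, no cells. Fluorescence was recorded with 540 nm excitation and 590 nm emission.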

[6] = qHTS assay to test for compound auto fluorescence at 460 nm (blue) in HepG2 cell free culture (AID 720685); settings: Cell-free culture medium, blue autofluorescence 405/460 nm; series mostly up to 91.3 µM
Method in brief: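 Compound (23 nL) or DMSO pinned into cell-free MEM with 10% FBS; blue fluorescence read at 405/460 nm excitation/emission, expressed as auto-fluorescence equivalency to triamterene.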

[7] = qHTS assay to test for compound auto fluorescence at 535 nm (green) in HepG2 cell free culture (AID 720686); settings: Cell-free medium, green autofluorescence 485/535 nm; series mostly up to 91.3 µM
[8] = qHTS assay to test for compound auto fluorescence at 460 nm (blue) in HepG2 cells (AID 720687); settings: autofluorescence 405/460 nm, 1 h; series mostly up to 91.3 µM
Method in brief: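 Blue-channel autofluorescence (Ex/Em 405/460 nm, triamterene-equivalent) was measured after 1 hr compound exposure at 37 C, 5% CO2. Cells were HepG2, plated overnight at 37 C in MEM plus 10% FBS.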

[9] = biological target: Glucocorticoid receptor (Homo sapiens) (UniProt P04150); experiment: qHTS assay to identify small molecule antagonists of the glucocorticoid receptor (GR) signaling pathway (AID 720692; active = well fitted inhibition curve with a large enough effect in the signal ratio in the repeat runs, not every such curve was filed as active; the % refers to the signal ratio; note: potency is the fitted concentration of half-maximal effect); settings: GR-bla HeLa, beta-lactamase FRET ratio, dexamethasone-stimulated, 18 h; series mostly up to 58.5 µM
Glucocorticoid receptor (Homo sapiens), sequence (P04150 whole entry, looked up): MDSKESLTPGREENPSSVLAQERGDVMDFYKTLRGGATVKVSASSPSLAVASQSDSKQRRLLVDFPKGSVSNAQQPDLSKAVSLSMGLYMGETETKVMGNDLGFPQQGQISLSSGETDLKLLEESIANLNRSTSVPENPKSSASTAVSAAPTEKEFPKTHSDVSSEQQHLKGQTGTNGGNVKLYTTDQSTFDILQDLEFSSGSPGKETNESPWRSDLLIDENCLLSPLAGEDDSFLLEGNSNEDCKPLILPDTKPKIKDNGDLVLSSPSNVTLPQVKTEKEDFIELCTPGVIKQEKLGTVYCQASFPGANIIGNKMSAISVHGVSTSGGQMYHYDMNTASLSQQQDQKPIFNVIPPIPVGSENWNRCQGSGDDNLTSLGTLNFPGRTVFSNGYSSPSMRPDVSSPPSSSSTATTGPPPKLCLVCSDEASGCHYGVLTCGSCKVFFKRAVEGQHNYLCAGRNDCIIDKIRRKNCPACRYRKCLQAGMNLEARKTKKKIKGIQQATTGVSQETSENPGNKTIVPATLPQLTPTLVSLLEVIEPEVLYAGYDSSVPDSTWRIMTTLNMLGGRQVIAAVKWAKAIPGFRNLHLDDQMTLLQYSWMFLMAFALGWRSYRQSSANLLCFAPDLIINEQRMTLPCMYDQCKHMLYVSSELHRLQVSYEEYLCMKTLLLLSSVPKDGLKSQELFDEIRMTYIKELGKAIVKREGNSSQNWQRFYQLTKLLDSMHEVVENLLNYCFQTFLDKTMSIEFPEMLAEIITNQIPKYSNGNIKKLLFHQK
Method in brief: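 Fluorescence from cleaved LiveBLAzer B/G FRET substrate reports GRE-driven beta-lactamase in HeLa cells; compounds are tested against 5 nM dexamethasone (final) over 18 h at 37 C, substrate incubation 2 h at room temperature.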

[10] = biological target: Glucocorticoid receptor (Homo sapiens) (UniProt P04150); experiment: qHTS assay to identify small molecule agonists of the glucocorticoid receptor (GR) signaling pathway (AID 720691; active = well fitted activation curve with a large enough effect in the signal ratio in the repeat runs, not every such curve was filed as active; the % refers to the signal ratio); settings: GR-bla HeLa, beta-lactamase reporter ratio, 18 h; series mostly up to 62.4 µM
Method in brief: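 Beta-lactamase reporter activity, read as fluorescence intensity, was measured in GR-bla HeLa cells exposed to compounds for 18 h at 37 C and then loaded with LiveBLAzer B/G FRET substrate for 2 h at room temperature.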

Structure (SMILES) | outcome [1] | outcome [2] | outcome [3] | outcome [4] | outcome [5] | outcome [6] | outcome [7] | outcome [8] | Potency [9] | outcome [10]
O=[N+]([O-])c1cc(C(F)(F)F)cc([N+](=O)[O-])c1Cl | inactive | inactive | inactive | inactive | inactive | inactive | inactive | inactive | inactive | 
N#CCC#N | inactive | inactive | inactive | inactive | inactive | inactive | inactive | inactive | inactive | 
COc1nn(C(=O)NS(=O)(=O)c2ccccc2OC(F)(F)F)c(=O)n1C | inactive | inactive | inactive | inactive | inactive | inactive | inactive | inactive | inactive | inactive
C=CC(=O)OC(C)(C)C | inactive | inactive | inactive | inactive | inactive | inactive | inactive | inactive | inactive | 
CN(N=O)c1ccc([N+](=O)[O-])cc1 | inactive | inactive | inactive | inactive | inactive | inactive | inactive | inactive | inactive | 
O=C(Nc1ccccc1)Nc1ccnc(Cl)c1 | inactive | inactive | inactive | inactive | inactive | inactive | inactive | inactive | 54.9 µM (active) | 
CC(c1ccc(O)cc1)(c1ccc(O)cc1)c1ccc(O)cc1 | inactive | inactive | inactive | inactive | inactive | inactive | inactive | inactive | 19.5 µM (active) | 
CCCC(Cn1cncn1)c1ccc(Cl)cc1Cl (configuration not stated) | inactive | inactive | inactive | inactive | inactive | inactive | inactive | inactive | 49 µM (active) | 
Oc1ccc(Cl)c(Cl)c1Cl | inactive | inactive | inactive | inactive | inactive | inactive | inactive | inactive | inactive | 
CCOc1nc(F)cc2nc(S(=O)(=O)Nc3c(Cl)cccc3Cl)nn12 | inactive | inactive | inactive | inactive | inactive | inactive | inactive | inactive | inactive | 
O=C(O)C(F)(F)C(F)(F)C(F)(F)C(F)(F)C(F)(F)C(F)(F)C(F)(F)C(F)(F)C(F)(F)F | inactive | inactive | inactive | inactive | inactive | inactive | inactive | inactive | inactive | 
O=S1(=O)OC(c2cc(Br)c(O)c(Br)c2)(c2cc(Br)c(O)c(Br)c2)c2ccccc21 | inactive | inactive | inactive | inactive | inactive | inactive | inactive | inactive | inactive | 
CCCN(CC1CC1)c1c([N+](=O)[O-])cc(C(F)(F)F)cc1[N+](=O)[O-] | inactive | inactive | inactive | inactive | inactive | inactive | inactive | inactive | inactive | 
CCCCCCCCCC(=O)O[C@H]1CC[C@H]2[C@@H]3CCC4=CC(=O)CC[C@@H]4[C@H]3CC[C@]12C | inactive | inactive | inactive | inactive | inactive | inactive | inactive | inactive | 9.52 µM (active) | 
